# Data published in PubChem BioAssay AID1159580 (chemical genetic matrix, 2015).
# About 2,000 (36%) of roughly 5,500 compounds were called active. Not shown: some 18% with an inconclusive outcome. Some of the results follow. Values without a mark were called inactive. Rule as the data show it: active = normalized growth mostly below about 0.91 (no sharp cut-off); inconclusive = no clear call, values can overlap the other calls; inactive = mostly above about 0.92.
# Assay: chemical genetic growth profiling, strain panel (AID 1159580);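 also: tested at 20 µM; growth read once vehicle control cultures reached saturation at 30 °C; 1 = growth at the plate median or of vehicle wells; lower values mean less growth of the strain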
# Conditions: S. cerevisiae deletion strains, growth OD
# [1] = locus YAR019C, strain CDC15, active compounds read low
# [2] = locus YBL105C, strain PKC1, active compounds read low
# [3] = locus YBR135W, strain CKS1, active compounds read low
# [4] = locus YBR136W, strain MEC1, active compounds read low
# [5] = locus YBR160W, strain CDC28, active compounds read low
# [6] = locus YDL017W, strain CDC7, active compounds read low
# [7] = locus YDL028C, strain MPS1, active compounds read low
# [8] = locus YDL101C, strain DUN1, active compounds read low
# [9] = locus YDL108W, strain KIN28, active compounds read low
# [10] = locus YDL132W, strain cdc53, active compounds read low
# [11] = locus YDL214C, strain PRR2, active compounds read low
# [12] = locus YDR052C, strain DBF4, active compounds read low
# [13] = locus YDR054C, strain cdc34, active compounds read low
# [14] = locus YDR226W, strain ADK1, active compounds read low
# [15] = locus YDR477W, strain SNF1, active compounds read low
# [16] = locus YER123W, strain YCK3, active compounds read low
# [17] = locus YER133W, strain GLC7, active compounds read low
# [18] = locus YFL009W, strain cdc4, active compounds read low
# [19] = locus YFL029C, strain CAK1, active compounds read low
# [20] = locus YFR003C, strain YPI1, active compounds read low
# [21] = locus YFR019W, strain FAB1, active compounds read low
# [22] = locus YGR040W, strain KSS1, active compounds read low
# [23] = locus YGR052W, strain FMP48, active compounds read low
# [24] = locus YGR092W, strain DBF2, active compounds read low
# [25] = locus YHR030C, strain SLT2, active compounds read low
# [26] = locus YHR079C, strain IRE1, active compounds read low
# [27] = locus YHR082C, strain KSP1, active compounds read low
# [28] = locus YHR205W, strain SCH9, active compounds read low
# [29] = locus YIL147C, strain SLN1, active compounds read low
# [30] = locus YJL095W, strain BCK1, active compounds read low
# [31] = locus YJL128C, strain PBS2, active compounds read low
# [32] = locus YJL157C, strain FAR1, active compounds read low
# [33] = locus YJR016C, strain ILV3, active compounds read low
# [34] = locus YJR066W, strain TOR1 (second series), active compounds read low
# [35] = locus YJR066W, strain TOR1, active compounds read low
# [36] = locus YKL048C, strain ELM1, active compounds read low
# [37] = locus YKL067W, strain YNK1, active compounds read low
# [38] = locus YKL101W, strain HSL1, active compounds read low
# [39] = locus YKL193C, strain SDS22, active compounds read low
# [40] = locus YKL203C, strain TOR2, active compounds read low
# [41] = locus YLR113W, strain HOG1, active compounds read low
# [42] = locus YLR133W, strain CKI1, active compounds read low
# [43] = locus YLR403W, strain SFP1, active compounds read low
# [44] = locus YML070W, strain DAK1, active compounds read low
# [45] = locus YMR001C, strain CDC5, active compounds read low
# [46] = locus YMR205C, strain PFK2 (second series), active compounds read low
# [47] = locus YMR277W, strain FCP1, active compounds read low
# [48] = locus YNL006W, strain LST8, active compounds read low
# [49] = locus YNL020C, strain ARK1, active compounds read low
# [50] = locus YNL161W, strain CBK1, active compounds read low
# [51] = locus YNL183C, strain NPR1, active compounds read low
# [52] = locus YNL207W, strain RIO2, active compounds read low
# [53] = locus YNL222W, strain SSU72, active compounds read low
# [54] = locus YNL307C, strain MCK1 (second series), active compounds read low
# [55] = locus YOL078W, strain AVO1, active compounds read low
# [56] = locus YOL136C, strain PFK27, active compounds read low
# [57] = locus YOR061W, strain CKA2, active compounds read low
# [58] = locus YOR119C, strain RIO1, active compounds read low
# [59] = locus YOR231W, strain MKK1, active compounds read low
# [60] = locus YOR329C, strain SCD5, active compounds read low
# [61] = locus YPL031C, strain PHO85, active compounds read low
# [62] = locus YPL153C, strain RAD53, active compounds read low
# [63] = locus YPL204W, strain HRR25, active compounds read low
# [64] = locus YPL209C, strain IPL1, active compounds read low
# [65] = locus YPL256C, strain CLN2, active compounds read low
# [66] = locus YPR025C, strain CCL1, active compounds read low
# [67] = locus YPR111W, strain DBF20, active compounds read low
# [68] = strain NNK1, active compounds read low
# [69] = strain TSCII, active compounds read low
smiles,measurement,setting,value
CC1C/C(=N/Nc2ccc(Br)cc2)c2cc(Cl)ccc2S1 (stereo unspecified),normalized growth,[1],0.535 (active)
same,normalized growth,[2],0.485 (active)
same,normalized growth,[3],0.429 (active)
same,normalized growth,[4],0.497 (active)
same,normalized growth,[5],0.58 (active)
same,normalized growth,[6],0.525 (active)
same,normalized growth,[7],0.396 (active)
same,normalized growth,[8],0.458 (active)
same,normalized growth,[9],0.598 (active)
same,normalized growth,[10],0.546 (active)
same,normalized growth,[11],0.161 (active)
same,normalized growth,[12],0.703 (active)
same,normalized growth,[13],0.333 (active)
same,normalized growth,[14],0.931
same,normalized growth,[15],0.146 (active)
same,normalized growth,[16],0.166 (active)
same,normalized growth,[17],0.213 (active)
same,normalized growth,[18],0.434 (active)
same,normalized growth,[19],0.404 (active)
same,normalized growth,[20],0.433 (active)
same,normalized growth,[21],0.124 (active)
same,normalized growth,[22],0.187 (active)
same,normalized growth,[23],0.215 (active)
same,normalized growth,[24],0.125 (active)
same,normalized growth,[25],0.193 (active)
same,normalized growth,[26],0.192 (active)
same,normalized growth,[27],0.277 (active)
same,normalized growth,[28],0.0907 (active)
same,normalized growth,[29],0.409 (active)
same,normalized growth,[30],0.15 (active)
same,normalized growth,[31],0.318 (active)
same,normalized growth,[32],0.168 (active)
same,normalized growth,[33],0.343 (active)
same,normalized growth,[34],0.117 (active)
same,normalized growth,[35],0.224 (active)
same,normalized growth,[36],0.198 (active)
same,normalized growth,[37],0.185 (active)
same,normalized growth,[38],0.187 (active)
same,normalized growth,[39],0.498 (active)
same,normalized growth,[40],0.182 (active)
same,normalized growth,[41],0.235 (active)
same,normalized growth,[42],0.128 (active)
same,normalized growth,[43],0.0605 (active)
same,normalized growth,[44],0.151 (active)
same,normalized growth,[45],0.644 (active)
same,normalized growth,[46],0.163 (active)
same,normalized growth,[47],0.519 (active)
same,normalized growth,[48],0.265 (active)
same,normalized growth,[49],0.141 (active)
same,normalized growth,[50],0.383 (active)
same,normalized growth,[51],0.194 (active)
same,normalized growth,[52],0.624 (active)
same,normalized growth,[53],0.369 (active)
same,normalized growth,[54],0.114 (active)
same,normalized growth,[55],0.529 (active)
same,normalized growth,[56],0.158 (active)
same,normalized growth,[57],0.12 (active)
same,normalized growth,[58],0.158 (active)
same,normalized growth,[59],0.187 (active)
same,normalized growth,[60],0.303 (active)
same,normalized growth,[61],0.147 (active)
same,normalized growth,[62],0.126 (active)
same,normalized growth,[63],0.131 (active)
same,normalized growth,[64],0.385 (active)
same,normalized growth,[65],0.208 (active)
same,normalized growth,[66],0.41 (active)
same,normalized growth,[67],0.9
same,normalized growth,[68],0.545 (active)
same,normalized growth,[69],0.644 (active)
CC1C/C(=N/Nc2ccc(Br)cc2)c2cc(Cl)ccc2S1(=O)=O (stereo unspecified),normalized growth,[1],1.01
same,normalized growth,[2],0.996
same,normalized growth,[3],0.989
same,normalized growth,[4],0.999
same,normalized growth,[5],0.995
same,normalized growth,[6],0.997
same,normalized growth,[7],1
same,normalized growth,[8],0.988
same,normalized growth,[9],0.992
same,normalized growth,[10],0.986
same,normalized growth,[11],0.888
same,normalized growth,[12],0.998
same,normalized growth,[13],1
same,normalized growth,[14],0.986
same,normalized growth,[15],0.895
same,normalized growth,[16],0.82
same,normalized growth,[17],0.895
same,normalized growth,[18],0.991
same,normalized growth,[19],0.992
same,normalized growth,[20],0.998
same,normalized growth,[21],0.732 (active)
same,normalized growth,"locus YFR028C, strain CDC14, active compounds read low",0.991
same,normalized growth,[22],0.893
same,normalized growth,[23],0.93
same,normalized growth,[24],0.397 (active)
same,normalized growth,[25],0.462 (active)
same,normalized growth,[26],0.647
same,normalized growth,[27],0.793
same,normalized growth,[28],0.728
same,normalized growth,[29],1
same,normalized growth,[30],0.8
same,normalized growth,[31],1
same,normalized growth,[32],0.801
same,normalized growth,[33],0.99
same,normalized growth,[34],0.783
same,normalized growth,[35],0.804
same,normalized growth,[36],0.906
same,normalized growth,[37],0.911
same,normalized growth,[38],0.9
same,normalized growth,[39],0.98
same,normalized growth,[40],0.92
same,normalized growth,[41],0.885
same,normalized growth,[42],0.848
same,normalized growth,[43],0.763
same,normalized growth,[44],0.841
same,normalized growth,[45],0.995
same,normalized growth,[46],0.903
same,normalized growth,[47],0.982
same,normalized growth,[48],0.984
same,normalized growth,[49],0.837
same,normalized growth,[50],0.987
same,normalized growth,[51],0.908
same,normalized growth,[52],0.992
same,normalized growth,[53],0.986
same,normalized growth,[54],0.667
same,normalized growth,[55],0.99
same,normalized growth,[56],0.8
same,normalized growth,[57],0.507 (active)
same,normalized growth,[58],0.839
same,normalized growth,[59],0.879
same,normalized growth,[60],0.998
same,normalized growth,[61],0.868
same,normalized growth,[62],0.854
same,normalized growth,[63],0.855
same,normalized growth,[64],0.988
same,normalized growth,[65],0.879
same,normalized growth,[66],0.995
same,normalized growth,"locus YPR106W, strain ISR1, active compounds read low",0.998
same,normalized growth,[67],0.992
same,normalized growth,[68],0.994
same,normalized growth,[69],0.994
Cc1nc2n(c(=O)c1CCN1CCC(c3noc4cc(F)ccc34)CC1)CCCC2,normalized growth,"locus YAL013W, strain DEP1, active compounds read low",0.998
same,normalized growth,"locus YAL040C, strain CLN3, active compounds read low",1.02
same,normalized growth,"locus YCL061C, strain MRC1 (second series), active compounds read low",1.01
same,normalized growth,"locus YDR150W, strain NUM1, active compounds read low",1
same,normalized growth,"locus YDR363W, strain ESC2, active compounds read low",0.988
same,normalized growth,"locus YER002W, strain NOP16, active compounds read low",1
same,normalized growth,"locus YGR229C, strain SMI1, active compounds read low",1
same,normalized growth,"locus YMR263W, strain SAP30, active compounds read low",1
same,normalized growth,"locus YMR307W, strain GAS1, active compounds read low",1.02
same,normalized growth,"locus YNL128W, strain TEP1, active compounds read low",1.03
same,normalized growth,"locus YNL153C, strain GIM3, active compounds read low",1.01
same,normalized growth,"locus YNL175C, strain NOP13, active compounds read low",1.01
same,normalized growth,"locus YNL197C, strain WHI3, active compounds read low",1.01
same,normalized growth,"locus YNL224C, strain SQS1, active compounds read low",1
same,normalized growth,"locus YOR083W, strain WHI5 (second series), active compounds read low",1
same,normalized growth,"locus YPL241C, strain CIN2, active compounds read low",1
